Experimental data: ChEMBL document CHEMBL1157539, “Thousands of chemical starting points for antimalarial lead identification” (Nature, 2010)

What was measured:
Type in all cases: functional
Plasmodium falciparum [1] = test: GSK_TCMDC: Inhibition of Plasmodium falciparum 3D7 in whole red blood cells, using parasite LDH activity as an index of growth. Test compounds present at 2uM
Plasmodium falciparum [2] = test: GSK_TCMDC: Inhibition of Plasmodium falciparum Dd2 in whole red blood cells, using parasite LDH activity as an index of growth. Test compounds present at 2uM
HepG2 = test: GSK_TCMDC: Percent inhibition of human HepG2 cell line. Test compounds present at 10uM.

Compound | Inhibition (Plasmodium falciparum [1]) [%] | Inhibition (Plasmodium falciparum [2]) [%] | Inhibition (HepG2) [%]
O=C(Nc1cccc(CN2CCCN(Cc3cccnc3)CC2)c1)c1ccc(Cl)c(Cl)c1.O=C(O)C(F)(F)F | 84 | 19 | 16
CCc1ccc(CN2CCC(CNC(=O)c3cc(-c4cccc(F)c4)cs3)C2)cc1.O=C(O)C(F)(F)F (centres undefined) | 84 | 4 | 23
CCNC(=O)Nc1cccc(-c2ccc(-c3nc4cccc(C)c4[nH]3)s2)c1 | 96 | 20 | 32
O=C(/C=C/c1ccc(Cl)c(Cl)c1)NCCCCCN1CCN(C(=O)Nc2cccc(F)c2)CC1 | 91 | 1 | 12
O=C(Nc1ccc(-c2nc3ccccc3[nH]2)cc1)c1ccc([N+](=O)[O-])s1 | 100 | 77 | 83
CCOc1ccc2c(=NN=Cc3cccc(Cl)c3)cc(C)[nH]c2c1 | 93 | 34 | 0
O=C(NCc1cccc(F)c1)Nc1cccc(-c2ccc(-c3nc4cc(C(F)(F)F)ccc4[nH]3)cc2)c1 | 98 | 20 | 50
O=C(O)C(F)(F)F.O=S(=O)(NCCN1CCCC1)c1cccc(-c2ccc(CNCc3ccc(F)cc3)cc2)c1 | 100 | 41 | 38
COc1ccc(NC(=O)Nc2ccc(-c3cccc(-c4nc5ccccc5[nH]4)c3)cc2)cc1 | 99 | 41 | 44
COc1ccc(OC)c(Cc2cnc3nc(N)[nH]c(=O)c3c2C)c1 | 98 | 4 | 62
CC(C)Nc1cc(C(=O)N[C@@H](Cc2ccccc2)[C@H](O)CNCc2cccc(C(F)(F)F)c2)c(F)c(N2CCCCS2(=O)=O)c1.O=CO | 93 | 78 | 0
CCN(CC)CCN(Cc1ccc(-c2ccc(C(F)(F)F)cc2)cc1)C(=O)Cn1cc(Cc2cnn(C)c2)c(=O)n2nc(-c3ccccc3)cc12.O=C(O)C(O)C(O)C(=O)O | 100 | 74 | 18
COc1cc(NC(=O)c2cc([N+](=O)[O-])ccc2NC(=O)CNC2CCCC(C)C2C)cc(OC)c1 (centres undefined) | 97 | 80 | 21
CS(=O)(=O)O.FC(F)(F)COc1ccc2ccccc2c1CNCCCCCCNCc1c(OCC(F)(F)F)ccc2ccccc12 | 100 | 95 | 99
COC(=O)c1ccc(NC(=O)c2ccc(CCN3CCC(c4nc(COCC(F)(F)F)c(-c5ccc(F)cc5)o4)CC3)cc2)cc1 | 89 | 37 | 22
CNCCNCc1ccc(-c2ccc(-c3nc4cc(F)ccc4[nH]3)cc2)cc1.O=C(O)C(F)(F)F | 98 | 97 | 30
CC(=O)Nc1cccc(C(=O)Nc2cccc(-c3cccc(-c4nc5ccccc5[nH]4)c3)c2)c1 | 100 | 66 | 41
CCC[C@@H]([C@@H](CC(C)C)C(=O)N[C@@H](CCCCNC(=O)c1ccccn1)C(=O)Nc1nccs1)N(O)C=O | 100 | 100 | 0
